In the library only some 6.9% were active in any assay of this set; here they are far more common.
HP1b binding inh: inhibitors of HP1-beta chromodomain binding to methylated histone tails; P83916; AlphaScreen HP1-beta / biotin-H3K9me3 peptide binding; Potency, µM (highest dose often 114 µM), inactives show at the highest dose activity change, negative = inhibition, usual class: inhibitors; 390,000 compounds, 0.56% hits; AID 540317; also: nearly all actives have a fitted effect of over 70% in size
Target sequence (P83916 whole entry, looked up): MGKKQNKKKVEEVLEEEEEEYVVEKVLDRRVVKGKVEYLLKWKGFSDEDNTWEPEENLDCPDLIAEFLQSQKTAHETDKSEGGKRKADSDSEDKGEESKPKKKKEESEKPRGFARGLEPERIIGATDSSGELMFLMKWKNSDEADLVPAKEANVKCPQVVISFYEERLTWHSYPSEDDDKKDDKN
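HP1-beta protein (50 nM final) preincubated 30 min at room temperature with biotinylated H3(1-18)K9me3 peptide (50 nM) in PBS pH 7.4, 0.01% Tween-20, then compound added for 30 min. AlphaScreen streptavidin donor/nickel chelate acceptor beads (10 ug/mL final), 30 min dark, luminescence read.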
BAZ2B inh: blocks human BAZ2B; Q9UIF8; AlphaScreen BAZ2B-H3K14Ac peptide displacement; Potency, µM (titrated, usually from 114 µM), inactives show at the highest dose activity change, negative = inhibition, most hits filed as inhibitors; 360,000 compounds, 4.4% hits; also: % is scaled to controls: 0 for no effect and ±100 for the full control effect; nearly all actives have a fitted effect of over 60% in size
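Protein-peptide AlphaScreen: BAZ2B 50 nM, b-H3K14Ac 50 nM, 1x PBS pH 7.4 + 0.01% Tween-20. Preincubation 30 min RT; cpd 30 min RT (top 110 uM); beads 20 min RT, light-protected.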
L3MBTL1 block: L3MBTL1 (human) inhibition; 230,000 compounds, 0.66% hits; AlphaScreen L3MBTL1–H3K9me1 peptide binding; Q9Y468; Potency, µM (series often up to 57.1 µM), without a hit: top-dose activity, negative = inhibition, usual class: inhibitors; AID 485360; also: % is scaled to controls: 0 for no effect and ±100 for the full control effect; nearly all actives have a fitted effect of over 60% in size
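AlphaScreen proximity signal between nickel-chelate acceptor and streptavidin donor beads (final 10 ug/mL) reports binding of 50 nM L3MBTL1 to 75 nM biotin-H3 K9me1 peptide; complex incubated with compounds 30 min at room temperature; cefsulodin titration as control.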
JMJD2A Tudor inh: inhibitors of human JMJD2A Tudor domain. O75164. AlphaScreen JMJD2A-Tudor / H3K4me3 peptide binding. Potency, µM (titrated, usually from 114 µM), for inactives: at the top dose activity change, negative = inhibition, usual class: inhibitors. 390,000 compounds, 4.4% hits; also: % is scaled to controls: 0 for no effect and ±100 for the full control effect; nearly all actives have a fitted effect of over 50% in size
PLK1 PBD block: inhibitors of human PLK1 polo-box domain binding. Potency, µM, for inactives: max response, negative = inhibition, actives largely listed as inhibitors. 360,000 compounds, 2.8% hits. AID 720504. Plk1 PBD binding of FITC phosphopeptide, fluorescence polarization; also: series mostly up to about 57 µM; % is scaled to controls: 0 for no effect and ±100 for the full control effect; nearly all actives have a fitted effect of over 65% in size
VDR inh: inhibitors of human vitamin D receptor | P11473 | VDR-SRC2-3 peptide fluorescence polarization, 2 h | Potency, µM, for the others: max response, negative = inhibition, actives largely listed as inhibitors | 400,000 compounds, 0.93% hits | AID 504847; also: % is scaled to controls: 0 for no effect and ±100 for the full control effect
Target sequence (P11473 whole entry, looked up): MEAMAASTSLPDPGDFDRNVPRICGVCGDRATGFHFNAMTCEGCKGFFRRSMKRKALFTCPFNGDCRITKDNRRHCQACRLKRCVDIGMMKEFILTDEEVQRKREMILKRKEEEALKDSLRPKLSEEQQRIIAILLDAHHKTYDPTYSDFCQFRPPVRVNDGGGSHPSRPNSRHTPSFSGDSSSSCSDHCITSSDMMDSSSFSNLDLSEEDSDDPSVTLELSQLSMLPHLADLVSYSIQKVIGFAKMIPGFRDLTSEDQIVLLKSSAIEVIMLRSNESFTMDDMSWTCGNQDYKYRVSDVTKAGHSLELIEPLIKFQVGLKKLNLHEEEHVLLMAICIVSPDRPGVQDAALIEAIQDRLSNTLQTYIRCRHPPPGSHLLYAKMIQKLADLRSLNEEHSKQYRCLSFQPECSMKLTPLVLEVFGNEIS
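Reagent solutions, kept cold and dark, are dispensed first; compounds are then pinned in at 23 nl, plates briefly spun, and incubated 2 h at ambient temperature. Inhibition of VDR–SRC2-3 peptide binding is read by fluorescence polarization.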
An asterisk follows results filed as active; u = inconclusive; x = no result shown; [ ] = another dose, or the depositor's remark. Calls follow the shape of the dose curve; as a rule, active = well fitted curve in the direction sought with a large enough effect; inconclusive = small, poorly fitted or top-dose-only effect, or another doubt; inactive = no such curve, though single readings can be large; an effect the other way counts as inactive or inconclusive. Potency is read from the fitted curve at half-maximal effect.

SMILES	HP1b binding inh	BAZ2B inh	L3MBTL1 block	JMJD2A Tudor inh	PLK1 PBD block	VDR inh
S=C(Nc1ccc2nc(-c3ccccn3)c(-c3ccccn3)nc2c1)N1CCCCC1	67%	-18%	3%	3%	u	-19%
Cc1cccc(C)c1OCCCN1CCCC1	u	50µM*	x	2.5µM*	-4%	6%
COc1ccc(C2=CC3=C(Br)C(=O)C(C)(OC(=O)c4cnc5ccccc5n4)C(=O)C3=CO2)cc1 (stereo not drawn)	x	x	x	x	x	0%
O=C(Nn1cnnc1)c1cc(Cl)cc(Cl)c1	13%	6%	x	-23%	-4%	-12%
CCCn1c2ccccc2c2cnn(CC(=O)N(Cc3ccccc3)C(C)C)c(=O)c21	23%	-13%	x	-15%	x	1%
O=C(N=Nc1c(O)[nH]c2ccccc12)c1cc(-c2cccs2)[nH]n1	13%	50µM*	x	-31%	-14%	4%
COc1ccc(Cn2c(SCc3ccc(C(=O)NC(C)c4ccccc4)cc3)nc3cccnc32)cc1 (stereo not drawn)	27%	2%	x	-13%	x	-1%
Cc1cc(C=O)c(C)n1-c1cc(C(=O)O)cc(C(=O)O)c1	25µM*	18µM*	5µM*	u	u	10%
CCN(C(=O)Cn1c(=O)oc2cc(S(=O)(=O)N3CCCCC3)ccc21)c1ccccc1	13%	2%	x	-16%	x	1%
CSc1nc2sc3c(c2c(=O)n1-c1ccccc1C)CCCC3	32%	-3%	x	-13%	x	5%
Cc1coc2cc3oc(=O)c(CC(=O)NCc4ccc(F)cc4)c(C)c3cc12	40%	-15%	x	-6%	x	8%
CCCCSc1nnc2n(-c3cccc(C)c3)c(=O)c3c4c(sc3n12)CCCC4	34%	-1%	x	-11%	x	-11%
CCOc1ccc(-c2nn3c(-c4cc(-c5ccccc5)n[nH]4)nnc3s2)cc1	24%[57 µM]	x	x	-6%[57.1 µM]	x	-12%
CCOC(=O)c1ccccc1NC(=O)N1CCCn2nc(C)cc21	4%	-15%[57.1 µM]	x	-25%	x	-5%
O=C(O)C1CC(CCCP(=O)(O)O)CCN1 (stereo not drawn)	x	x	x	x	x	1%
COC(=O)/C(=C\C(=O)c1ccccc1)Nc1ccc(OC)cc1	u	40µM*	-22%	35µM*	-3%	7%
Cn1ccnc1Sc1ccccc1[N+](=O)[O-]	40%	2%	x	-1%	u	7%
Cc1ccc(N(Cc2cc3ccccc3[nH]c2=O)C(=O)c2cccc(Cl)c2)cc1	-8%	-8%	x	-27%	x	5%
Cn1c(=O)c2c(ncn2Cc2ccccc2)n(C)c1=O	33%	11%	13%	-29%	27µM*	-25%
CC(C)(C)c1ccc(-c2nc(C#N)c(NCc3ccncc3)o2)cc1	-19%	79µM*	-10%	79µM*	-4%	13%
COC1=CC(=NCl)C=CC1=NCl	x	x	x	x	13µM*	x
O=C1/C(=C\c2ccco2)SC(=S)N1C1CCCCC1	x	10µM*	0%[2.29 µM]	x	x	x
CCN=c1scc(C)n1/N=C/c1ccc(O)c(O)c1O	u	22µM*	32µM*	45µM*	6.7µM*	-12%
O=[N+]([O-])c1ccc(Nc2nc(N3CCOCC3)nc(N3CCOCC3)n2)cc1	8%	x	x	-12%	3%	-7%
COc1cc(OC)c(OC)cc1CN1CCSCC1	u	79µM*	-4%	3.2µM*	6%	-7%
SMILES	HP1b binding inh	BAZ2B inh	L3MBTL1 block	JMJD2A Tudor inh	PLK1 PBD block	VDR inh
C=CCn1c(SCC(=O)NCCC2=CCCCC2)nc2ccc(Cl)cc2c1=O	u	-2%	3%	28µM*	11µM*	u
COc1cc(NC(=O)Cn2cnc(S(=O)(=O)N3CCc4ccccc43)c2)cc(OC)c1OC	35%	-20%	x	-5%	-9%	-10%
CCOCCn1c(SCCCc2ccccc2)nc2c1c(=O)[nH]c(=O)n2C	-21%	-2%	2%	u	u	6%
CCc1nn2c(=O)cc(COc3ccc(/C=C(\C#N)C(=O)Nc4ccc(C)cc4)cc3)nc2s1	37%	-2%	x	-14%	x	-6%
O=C(CN1CCN(c2ccc([N+](=O)[O-])cc2)CC1)c1ccccc1	-4%	-26%	x	u	-26%	-19%
Nc1c(-c2ccccc2)cc[nH]c1=O	x	x	x	8.9µM*	x	x
O=C(O)CN1C(=O)/C(=C\c2cc(Br)ccc2OCc2ccc(Cl)cc2)SC1=S	11%	50µM*	x	56µM*	8.4µM*	40µM*
CC(=O)c1ccc(-n2c(CCC(=O)O)ccc2-c2ccc(Br)cc2)cc1	-8%	u	x	u	-7%	-11%
O=C(O)CC1S/C(=N/N=C/c2ccc(-c3ccc(Cl)cc3[N+](=O)[O-])o2)NC1=O (stereo not drawn)	-9%	u	x	u	17µM*	u
Cc1ncc(C[n+]2csc(CCOP(=O)(O)O)c2C)c(N)n1	x	x	x	x	x	2%
NC(=O)C1CCN(c2oc(-c3ccccc3)nc2S(=O)(=O)c2ccc(Br)cc2)CC1	48%	u	x	32µM*	-22%	-25%
CCc1ccc(Nc2n[n+](-c3ccccc3)c(-c3c(Cl)cccc3Cl)s2)cc1	-5%	8.9µM*	u	16µM*	-19%	u
CN(CC(=O)Nc1ccc(N2CCOCC2)cc1)CC(=O)Nc1ccc(Cl)cc1[N+](=O)[O-]	u	56µM*	-13%	u	-14%	-17%
Fc1ccccc1-n1ncc2c1ncn1nc(Cc3ccccc3)nc21	24%	4%	x	-2%	x	4%
Cc1[nH]c(=S)[nH]c(=O)c1Cc1c(O)ccc2ccccc12	21%	x	x	-18%	u	-29%
CCOc1cc(CNc2ccc(O)cc2)cc(Br)c1OCc1ccccc1	u	u	x	40µM*	x	-17%
Cn1cc(Cl)c(-c2n[nH]c(=S)n2-c2ccccc2)n1	36%	-1%	2%	6.3µM*	2%	-10%
Cn1c(N)c(C#N)c2c(c1=S)COC(C)(C)C2	12%	2%	x	-11%	-8%	-3%
S=C(NC1CCCC1)N1CCN(c2ccccn2)CC1	10%	4%	3%	-20%	-7%	-21%
CCOc1ccc(/C=N/n2c(COc3ccccc3)n[nH]c2=S)cc1OC	-10%	23%	x	20µM*	u	-12%
CCc1ccccc1NC(=O)c1noc2c1CC(C(C)(C)C)CC2 (stereo not drawn)	90%	40%	x	38%	x	-14%
COc1cc(NS(=O)(=O)c2ccc(N/C=C(\C=O)c3nc4ccccc4o3)cc2)nc(OC)n1	6%	79µM*	6%	79µM*	-21%	-1%

Screens: PubChem, National Center for Advancing Translational Sciences (NCATS)
